According to PubChem BioAssay (NCATS):
Results filed as inconclusive are left out. Calls of active or inactive are those of the source. Unless noted, the call rests on the fitted dose curve; in most records, active means well fitted curve in the direction sought with a large enough effect; inconclusive means small, poorly fitted or top-dose-only effect, or another doubt; inactive means no such curve, though single readings can be large; an effect the other way counts as inactive or inconclusive.

Legend:
[1] = molecular target: Cytochrome P450 3A4 (Homo sapiens) (UniProt P08684); assay: qHTS for inhibitors of CYP3A4 against the NCATS DSHEA and TCM libraries (AID 1919971);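 further: on the % scale 0 is the no-effect control and ±100 the full control effect; inhibition lowers luminescence from luciferin made by CYP3A4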
Chain of Cytochrome P450 3A4 (Homo sapiens) (P08684 whole entry, looked up): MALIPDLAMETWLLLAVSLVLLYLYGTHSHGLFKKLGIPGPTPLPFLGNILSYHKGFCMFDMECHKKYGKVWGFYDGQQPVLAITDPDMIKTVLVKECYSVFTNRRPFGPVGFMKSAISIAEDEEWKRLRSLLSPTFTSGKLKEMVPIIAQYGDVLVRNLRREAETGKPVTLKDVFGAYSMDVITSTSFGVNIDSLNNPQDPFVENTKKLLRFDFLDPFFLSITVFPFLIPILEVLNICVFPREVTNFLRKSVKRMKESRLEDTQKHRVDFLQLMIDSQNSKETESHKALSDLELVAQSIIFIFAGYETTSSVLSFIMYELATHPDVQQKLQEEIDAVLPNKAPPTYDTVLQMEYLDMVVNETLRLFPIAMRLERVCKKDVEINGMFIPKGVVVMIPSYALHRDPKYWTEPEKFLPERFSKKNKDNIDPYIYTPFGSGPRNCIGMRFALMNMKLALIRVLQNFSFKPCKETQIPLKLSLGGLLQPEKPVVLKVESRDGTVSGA
How it was run: (§1)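 Luminescent P450-Glo readout. Enzyme plus pro-luciferin substrate in manufacturer buffer (typically 100 mM KPO4); 15 min RT preincubation; 1x NADPH regenerating system, 30-45 min RT in the dark; detection reagent 30 min.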

[2] = molecular target: Cytochrome P450 2D6 (Homo sapiens) (UniProt P10635); assay: qHTS for inhibitors of CYP2D6 against the NCATS DSHEA and TCM libraries (AID 1919972); further: on the % scale 0 is the no-effect control and ±100 the full control effect
Chain of Cytochrome P450 2D6 (Homo sapiens) (P10635 whole entry, looked up): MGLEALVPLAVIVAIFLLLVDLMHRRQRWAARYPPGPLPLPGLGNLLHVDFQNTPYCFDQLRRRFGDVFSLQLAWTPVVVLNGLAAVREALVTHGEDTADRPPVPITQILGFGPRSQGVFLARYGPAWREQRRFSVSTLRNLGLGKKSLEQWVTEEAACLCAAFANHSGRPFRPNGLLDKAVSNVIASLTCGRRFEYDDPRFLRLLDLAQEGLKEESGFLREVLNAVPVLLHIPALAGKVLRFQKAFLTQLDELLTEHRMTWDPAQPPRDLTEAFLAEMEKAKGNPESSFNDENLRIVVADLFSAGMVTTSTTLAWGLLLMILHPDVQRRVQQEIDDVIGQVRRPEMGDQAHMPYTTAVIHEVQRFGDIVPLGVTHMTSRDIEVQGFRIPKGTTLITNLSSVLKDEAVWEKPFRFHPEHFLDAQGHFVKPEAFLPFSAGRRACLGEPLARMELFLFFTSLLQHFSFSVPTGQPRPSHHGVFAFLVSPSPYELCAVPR
How it was run: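 Steps: enzyme plus luciferin substrate dispensed; test substances pinned; 15 min RT; 1x NADPH regenerating solution added, 30–45 min RT protected from light; detection reagent, 30 min RT; luminescence measured. Minus-enzyme wells as background.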

[3] = molecular target: Cytochrome P450 2C9 (Homo sapiens) (UniProt P11712); assay: qHTS for inhibitors of CYP2C9 against the NCATS DSHEA and TCM libraries (AID 1919973);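 further: luminogenic pro-luciferin CYP2C9 substrate turned into luciferin with NADPH regeneration; on the % scale 0 is the no-effect control and ±100 the full control effect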
Chain of Cytochrome P450 2C9 (Homo sapiens) (P11712 whole entry, looked up): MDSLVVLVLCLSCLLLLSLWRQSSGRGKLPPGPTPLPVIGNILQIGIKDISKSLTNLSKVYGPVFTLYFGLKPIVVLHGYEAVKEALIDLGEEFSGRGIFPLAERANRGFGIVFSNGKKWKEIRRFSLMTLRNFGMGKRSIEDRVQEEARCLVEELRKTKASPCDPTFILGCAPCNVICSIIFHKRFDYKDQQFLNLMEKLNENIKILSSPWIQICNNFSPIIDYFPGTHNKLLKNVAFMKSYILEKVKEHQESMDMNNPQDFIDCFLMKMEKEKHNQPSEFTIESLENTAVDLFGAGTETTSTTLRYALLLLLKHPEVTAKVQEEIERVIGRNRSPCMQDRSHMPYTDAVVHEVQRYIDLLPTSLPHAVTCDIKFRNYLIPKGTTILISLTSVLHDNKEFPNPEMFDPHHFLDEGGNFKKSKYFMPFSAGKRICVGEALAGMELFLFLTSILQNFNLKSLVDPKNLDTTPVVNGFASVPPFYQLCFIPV
How it was run: as §1

[4] = KB-3-1 P-gp reporter qHTS against the NCATS DSHEA and TCM libraries (AID 1919975); further: 0% is about no effect
How it was run: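 72 h exposure of KB-3-1 cells (DMEM, 10% FBS) to DSHEA/TCM samples, concentration-response; cell viability measured as CellTiter-Glo luminescence after 30 min at room temperature.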

[5] = molecular target: Cytochrome P450 1A2 (Homo sapiens) (UniProt P05177); assay: qHTS for inhibitors of CYPIA2 against the NCATS DSHEA and TCM libraries (AID 1919976);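 further: light from luciferin formed by CYP1A2 from a pro-luciferin substrate; on the % scale 0 is the no-effect control and ±100 the full control effect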
Chain of Cytochrome P450 1A2 (Homo sapiens) (P05177 whole entry, looked up): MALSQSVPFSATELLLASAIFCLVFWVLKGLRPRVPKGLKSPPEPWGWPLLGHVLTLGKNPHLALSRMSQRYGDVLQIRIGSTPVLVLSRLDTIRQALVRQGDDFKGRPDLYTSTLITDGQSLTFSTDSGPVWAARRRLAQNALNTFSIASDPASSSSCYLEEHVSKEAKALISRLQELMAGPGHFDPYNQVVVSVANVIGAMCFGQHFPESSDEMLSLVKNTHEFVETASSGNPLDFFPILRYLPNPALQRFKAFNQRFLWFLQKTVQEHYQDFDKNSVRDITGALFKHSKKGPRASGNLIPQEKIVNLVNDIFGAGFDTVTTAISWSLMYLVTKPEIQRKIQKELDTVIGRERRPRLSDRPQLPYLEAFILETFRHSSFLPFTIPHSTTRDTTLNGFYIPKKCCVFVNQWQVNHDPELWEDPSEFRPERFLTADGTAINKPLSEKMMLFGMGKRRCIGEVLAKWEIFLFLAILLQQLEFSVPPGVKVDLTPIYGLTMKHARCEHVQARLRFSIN
How it was run: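 Human CYP1A2 with its pro-luciferin substrate in supplier buffer (typically 100 mM KPO4) was pre-incubated with compounds 15 min at RT. Reaction was started with 1x NADPH regeneration solution and run 30-45 min at RT in the dark, then luminescence was read after P450-Glo detection reagent (30 min RT).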

[6] = KB-8-5-11 P-gp reporter qHTS against the NCATS DSHEA and TCM libraries (AID 1919977); further: 0% is about no effect
How it was run: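 Cells were seeded, allowed ~4 h to attach, dosed by pin tool (substance titrations), incubated ~72 h at 37C, then lysed with CellTiter-Glo for 30 min at room temperature before luminescence reading.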

[7] = qHTS Counterscreen for compound interference against the NCATS DSHEA and TCM libraries (AID 1919978); conditions: firefly luciferase detection reagent interference, luminescence; further: % of control where 0% means no effect
How it was run: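 Read-out is luminescence after 30 min at RT with luciferin detection reagent. Before that, compounds (19.5 nM to 39.8 uM final) sat 15 min at RT with 1 uM D-luciferin or 100 mM potassium phosphate buffer. PTC124 served as intraplate control.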

[8] = Dual reporter qHTS for agonist of Pregnane X Receptor (hPXR) against the NCATS DSHEA and TCM libraries: Fluorescence readout (AID 1920058); further: 0% is about no effect
How it was run: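 hPXR-Luc HepG2 cells (2000/well) in phenol red-free medium with charcoal-stripped FBS attached for 5 h, then were exposed to compounds for about 24 h at 37 °C. Viability was read by CellTiter-Fluor fluorescence (Ex/Em 405/540 nm) after 1 h.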

[9] = molecular target: Nuclear receptor subfamily 1 group I member 2 (Homo sapiens) (UniProt O75469); assay: Dual reporter qHTS for agonist of Pregnane X Receptor (hPXR) against the NCATS DSHEA and TCM libraries: Luminescence readout (AID 1920059); further: 0% is about no effect
Chain of Nuclear receptor subfamily 1 group I member 2 (Homo sapiens) (O75469 whole entry, looked up): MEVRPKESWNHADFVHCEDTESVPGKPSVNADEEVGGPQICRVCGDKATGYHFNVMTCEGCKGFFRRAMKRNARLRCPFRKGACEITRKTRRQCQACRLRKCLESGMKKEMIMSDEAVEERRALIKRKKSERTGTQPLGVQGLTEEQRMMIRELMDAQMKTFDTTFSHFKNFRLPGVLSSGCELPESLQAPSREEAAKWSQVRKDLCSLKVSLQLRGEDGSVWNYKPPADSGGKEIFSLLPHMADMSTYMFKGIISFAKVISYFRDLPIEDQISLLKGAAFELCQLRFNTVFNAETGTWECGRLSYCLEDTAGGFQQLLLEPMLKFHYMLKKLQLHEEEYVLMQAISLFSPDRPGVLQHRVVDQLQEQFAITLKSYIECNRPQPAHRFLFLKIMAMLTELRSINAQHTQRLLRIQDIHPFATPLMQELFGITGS
How it was run: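 Luminescent PXR reporter read (ONE-Glo) after a CellTiter-Fluor viability read, following 24 h, 37C treatment of HepG2 cells stably carrying hPXR-Luc.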

[10] = molecular target: Nuclear receptor subfamily 1 group I member 2 (Homo sapiens) (UniProt O75469); assay: Dual reporter qHTS for antagonist of Pregnane X Receptor (hPXR) against the NCATS DSHEA and TCM libraries: Luminescence Readout (AID 1920060);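 further: HepG2 cells carrying hPXR luciferase reporter stimulated with rifampicin at 2 µM; 0% is about no effect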
How it was run: (§2)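 HepG2 hPXR-Luc, 2000 cells/well, charcoal-stripped FBS medium; 5 h attach; RIF 2 uM final; 24 h 37C/5% CO2; CellTiter-Fluor 1 h, fluor 405/540; ONE-Glo 30 min RT, lum.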

[11] = Dual reporter qHTS for antagonist of Pregnane X Receptor (hPXR) against the NCATS DSHEA and TCM libraries: Fluorescence Readout (AID 1920061); further: 0% is about no effect
How it was run: as §2

[12] = qHTS profiling for inhibitors of Plasmodium falciparum proliferation (AID 504749); further: nearly all actives have a fitted effect of over 60% in size; further: potency means the concentration at half of the fitted maximal effect;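 on activity, negative = inhibition: 0% = DMSO vehicle and full inhibition = artemisinin control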; conditions: P. falciparum in erythrocytes, SYBR Green DNA, 72 h
How it was run: (§3)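 Three-day growth assay of blood-stage parasites in erythrocytes (0.3% parasitemia, 2.5% hematocrit) at 37 C, 5% CO2, quantified by SYBR Green DNA staining after overnight detergent lysis.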

3D7 = assay: as above; conditions: P. falciparum in erythrocytes, SYBR Green DNA, 72 h; series mostly up to 28.7 µM
How it was run: as §3

7G8 = assay: as above; conditions: P. falciparum in erythrocytes, SYBR Green DNA, 72 h; series mostly up to 28.7 µM
How it was run: as §3

AA1029 = assay: as above; conditions: P. falciparum in erythrocytes, SYBR Green DNA, 72 h; series mostly up to 28.7 µM
How it was run: as §3

AS120 = assay: as above; conditions: P. falciparum in erythrocytes, SYBR Green DNA, 72 h; series mostly up to 28.7 µM
How it was run: as §3

ATS189 = assay: as above; conditions: P. falciparum in erythrocytes, SYBR Green DNA, 72 h; series mostly up to 28.7 µM
How it was run: as §3

[13] = Primary redox qHTS assay for identification of artifact compounds. (AID 1845223);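 further: 0% = DMSO and 100% = reference compound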
How it was run: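 Amplex Red (25 uM) and HRP (250 mU/mL) in HBSS, with compounds for 15 min, then 250 uM DTT for 30 min, room temperature, dark. Fluorescence 525/598 nm read; normalized to DMSO and 10 uM DA3003; Hill fit.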

[14] = qHTS drug screen for cell cycle checkpoint inhibitors in PARPi-resistant BRCA-mutant ovarian cancer cell lines. (AID 1963452; calls by dose curve; further: potency means the concentration at half of the fitted maximal effect); conditions: PEO1/OlaR viability, CellTiter-Glo luminescence, 96 h; for Z-AUC: stronger effect = lower value
How it was run: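 PEO1, PEO4 and PEO1/OlaR ovarian cancer cells, 600 per well, exposed 96 h at 37C to a dilution series. Viability read by CellTiter-Glo luminescence, normalized to DMSO and empty wells; activity summarized as Z-AUC.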

[15] = molecular target: Cytochrome P450 2C19 (Homo sapiens) (UniProt P33261); assay: qHTS for inhibitors of CYP2C19 against the NCATS DSHEA and TCM libraries (AID 1919974);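 further: luminescence from luciferin released by CYP2C19 oxidation of a pro-luciferin substrate; potency means the concentration at half of the fitted maximal effect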
Chain of Cytochrome P450 2C19 (Homo sapiens) (P33261 whole entry, looked up): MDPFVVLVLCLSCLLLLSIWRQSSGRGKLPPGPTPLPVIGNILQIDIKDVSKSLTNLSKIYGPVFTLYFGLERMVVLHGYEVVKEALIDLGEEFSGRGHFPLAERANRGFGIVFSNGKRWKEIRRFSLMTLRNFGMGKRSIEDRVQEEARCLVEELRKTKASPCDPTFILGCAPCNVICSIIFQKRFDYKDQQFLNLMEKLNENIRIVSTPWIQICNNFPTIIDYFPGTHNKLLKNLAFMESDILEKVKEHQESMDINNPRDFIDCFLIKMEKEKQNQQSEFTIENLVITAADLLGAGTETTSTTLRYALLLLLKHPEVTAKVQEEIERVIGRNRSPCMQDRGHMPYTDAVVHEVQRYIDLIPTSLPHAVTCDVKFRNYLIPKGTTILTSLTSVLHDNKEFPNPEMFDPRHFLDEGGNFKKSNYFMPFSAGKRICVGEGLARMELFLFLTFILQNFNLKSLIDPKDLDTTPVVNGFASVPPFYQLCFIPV
How it was run: as §1

[16] = at 28.7 µM (top of the series), parasite line A
[17] = at 28.7 µM (top of the series), parasite line B
[18] = measured here: PEO1 parental Z-AUC

O=C/C=C/c1ccccc1
inactive: outcome [1] | outcome [2] | outcome [3] | outcome [4] | outcome [5] | outcome [6] | max response [7] 1.86% | outcome [8] | outcome [9] | outcome [10] | outcome [11] | activity, negative = inhibition [12, 16] 8.58% | activity, negative = inhibition [12, 17] -11% | Potency (3D7) | Potency (7G8) | Potency (AA1029) | Potency (AS120) | Potency (ATS189)

C[C@]12CC[C@@H](O)C[C@H]1CC[C@@H]1[C@@H]2CC[C@]2(C)C(=O)CC[C@@H]12
inactive: outcome [13]

CCCC(C)C1(CC)C(=O)NC(=O)NC1=O (stereo unspecified)
inactive: activity, negative = inhibition [12, 16] 2.58% | activity, negative = inhibition [12, 17] 0.184% | Potency (3D7) | Potency (7G8) | Potency (AA1029) | Potency (AS120) | Potency (ATS189)

C/C(O)=C(\C#N)C(=O)Nc1cc(Br)ccc1Br
0.336: Z-AUC [14, 18]
inactive: Z-AUC [14] -0.13
0.627: Z-AUC ([14]; measured here: PEO4 Z-AUC)

C/C(=C\c1csc(C)n1)[C@@H]1C[C@@H]2O[C@]2(C)CCC[C@H](C)[C@H](O)[C@@H](C)C(=O)C(C)(C)[C@@H](O)CC(=O)O1
-2.48: Z-AUC ([14]; measured here: PEO4 Z-AUC)
active: Potency [14] 7.8 nM | Potency ([12]; parasite line A) 2 nM | Potency ([12]; parasite line B) 3.5 nM | Potency (3D7) 3.2 nM | Potency (AA1029) 4.5 nM | Potency (AS120) 2.5 nM | Potency (ATS189) 7.1 nM
-2.7: Z-AUC [14, 18]

COC1=CC(=O)O[C@@H](/C=C/c2ccccc2)C1
inactive: outcome [13] | outcome [1] | outcome [3] | outcome [4] | outcome [6] | max response [7] -0.203% | outcome [8] | outcome [9] | outcome [10] | outcome [11]
active: Potency [15] 14100 nM

C[C@@]12C[C@@H](c3ccoc3)OC(=O)C1CC[C@]1(C)[C@H]2[C@H]2C=C[C@]1(O)C(=O)O2 (stereo partly specified)
inactive: outcome [13]

N#CC(C#N)=Cc1cc(O)c(O)c(O)c1
active: Potency ([12]; parasite line A) 11200 nM | Potency ([12]; parasite line B) 11200 nM | Potency (3D7) 10000 nM | Potency (7G8) 4470 nM | Potency (AA1029) 12600 nM | Potency (AS120) 8910 nM

C[N+]1(C)C2CCC1CC(OC(=O)c1c[nH]c3ccccc13)C2 (stereo unspecified)
inactive: activity, negative = inhibition [12, 16] 3.31% | activity, negative = inhibition [12, 17] 10.8% | Potency (3D7) | Potency (7G8) | Potency (AA1029) | Potency (AS120) | Potency (ATS189)

CCC1(C)CC(=O)NC(=O)C1
inactive: activity, negative = inhibition ([12]; at 12.8 µM (top of the series), parasite line A) 7.23% | activity, negative = inhibition ([12]; at 12.8 µM (top of the series), parasite line B) 5.64% | Potency (3D7) | Potency (7G8) | Potency (AA1029) | Potency (AS120) | Potency (ATS189)

CN1C(=O)N(c2ccc(C#N)c(C(F)(F)F)c2)C(=O)[C@]1(CO)c1ccccc1
inactive: outcome [13]
